Compounds without any hit were thinned out: in the full panel of roughly 83,000, 20% have a hit.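 The test compound was applied at a single concentration to cells in 96-well plates for 48 hours, and percent growth was recorded.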 A number with no mark means an inactive call. Calls of active or inactive are those of the source. How the source made its calls: active means growth percent below 10; inactive means the rest.
Legend:
Assay in all cases: NCI-60 one-dose screen, 48 h (100 = growth as untreated, 0 = no growth, -100 = all killed)
Conditions in all cases: 10 µM unless noted
HCT-15 colon = tested on: HCT-15 colon
HT29 colon = tested on: HT29 colon
SNB-75 CNS = tested on: SNB-75 CNS
SNB-19 CNS = tested on: SNB-19 CNS
U251 CNS = tested on: U251 CNS
PC-3 prostate = tested on: PC-3 prostate
SK-MEL-5 melanoma = tested on: SK-MEL-5 melanoma
UACC-62 melanoma = tested on: UACC-62 melanoma
LOX IMVI melanoma = tested on: LOX IMVI melanoma
SK-MEL-28 melanoma = tested on: SK-MEL-28 melanoma

O=C(O)CCC(=O)Nc1nnc(-c2ccccc2)s1
growth (HCT-15 colon): 93.7%
growth (HT29 colon): 106%
growth (SNB-75 CNS): 87.8%
growth (SNB-19 CNS): 105%
growth (U251 CNS): 105%
growth (PC-3 prostate): 94.8%
growth (SK-MEL-5 melanoma): 103%
growth (UACC-62 melanoma): 97.8%
growth (LOX IMVI melanoma): 99.5%
growth (SK-MEL-28 melanoma): 107%

CCCCCCN(CCCCCC)c1ccc(/C=C2/SC(=O)NC2=O)c(C)c1
growth (HCT-15 colon): 75.7%
growth (HT29 colon): 79.6%
growth (SNB-75 CNS): 78.8%
growth (SNB-19 CNS): 96%
growth (U251 CNS): 75.5%
growth (PC-3 prostate): 69.8%
growth (SK-MEL-5 melanoma): 82.1%
growth (UACC-62 melanoma): 73.1%
growth (LOX IMVI melanoma): 86.5%
growth (SK-MEL-28 melanoma): 93.8%

O=C(N/N=C/c1ccc(Cl)cc1)c1ccc(C(F)(F)F)nc1Nc1cccc(C(F)(F)F)c1
growth (HCT-15 colon): -5.13% (active)
growth (HT29 colon): 16.1%
growth (SNB-75 CNS): 61.3%
growth (SNB-19 CNS): 30.4%
growth (U251 CNS): 5.89% (active)
growth (PC-3 prostate): 9.4% (active)
growth (SK-MEL-5 melanoma): 33.1%
growth (UACC-62 melanoma): 26.7%
growth (LOX IMVI melanoma): -13.9% (active)
growth (SK-MEL-28 melanoma): -2% (active)

COC(=O)c1ccc2[nH]c(O)c(C(=Nc3ccc(N(C)C(=O)CN4CCN(C)CC4)cc3)c3ccccc3)c2c1
growth (HCT-15 colon): 12.3%
growth (HT29 colon): 21.3%
growth (SNB-75 CNS): -4.83% (active)
growth (SNB-19 CNS): 42.6%
growth (U251 CNS): 31.4%
growth (PC-3 prostate): 36.3%
growth (SK-MEL-5 melanoma): 38.3%
growth (UACC-62 melanoma): 74.6%
growth (LOX IMVI melanoma): 16.3%
growth (SK-MEL-28 melanoma): 29.3%

CN(C)CCNc1nc2ccccc2c2c(=O)c3cc(F)ccc3sc12
growth (HCT-15 colon): 22.7%
growth (HT29 colon): -3.23% (active)
growth (SNB-75 CNS): 54.9%
growth (SNB-19 CNS): 55.4%
growth (U251 CNS): 41.4%
growth (PC-3 prostate): 40.4%
growth (SK-MEL-5 melanoma): 83.5%
growth (UACC-62 melanoma): 53.4%
growth (LOX IMVI melanoma): -64.3% (active)
growth (SK-MEL-28 melanoma): 55.6%

O=C1c2cccc3cccc(c23)C(=O)N1N1C(=O)c2cccc3c(NC4CCCCC4)ccc(c23)C1=O
growth (HCT-15 colon): 96.6%
growth (HT29 colon): 95.9%
growth (SNB-75 CNS): 87.5%
growth (SNB-19 CNS): 89.1%
growth (U251 CNS): 99.7%
growth (PC-3 prostate): 83.6%
growth (SK-MEL-5 melanoma): 96.7%
growth (UACC-62 melanoma): 83.5%
growth (LOX IMVI melanoma): 92.1%
growth (SK-MEL-28 melanoma): 100%

Clc1ccc2c(c1)N(CCCN1CCCC1)c1ccccc1S2
growth (HCT-15 colon): 17.6%
growth (HT29 colon): 21%
growth (SNB-75 CNS): 75.4%
growth (SNB-19 CNS): 58.1%
growth (U251 CNS): 36.9%
growth (PC-3 prostate): 18.6%
growth (SK-MEL-5 melanoma): -86.5% (active)
growth (UACC-62 melanoma): -36.5% (active)
growth (LOX IMVI melanoma): -52.5% (active)
growth (SK-MEL-28 melanoma): 42.3%

CCS(=O)(=O)c1ncnc2nc[nH]c12
growth (HCT-15 colon): 101%
growth (HT29 colon): 93.2%
growth (SNB-75 CNS): 90.9%
growth (SNB-19 CNS): 97.9%
growth (U251 CNS): 95.6%
growth (PC-3 prostate): 76.4%
growth (SK-MEL-5 melanoma): 98.7%
growth (UACC-62 melanoma): 94.1%
growth (LOX IMVI melanoma): 101%
growth (SK-MEL-28 melanoma): 107%

COc1ccc(-c2nnc(COc3ccc(Cl)cc3Cl)o2)cc1OC
growth (HCT-15 colon): 49.5%
growth (HT29 colon): 28.7%
growth (SNB-75 CNS): -42% (active)
growth (SNB-19 CNS): 44.6%
growth (U251 CNS): 37.2%
growth (PC-3 prostate): 43.7%
growth (SK-MEL-5 melanoma): 28.2%
growth (UACC-62 melanoma): 43.7%
growth (LOX IMVI melanoma): 16.1%
growth (SK-MEL-28 melanoma): 67.2%

COc1ccc2sc3c(NCCCNCCO)nc4ccccc4c3c(=O)c2c1
growth (HCT-15 colon): 44%
growth (HT29 colon): -39.2% (active)
growth (SNB-75 CNS): 65.9%
growth (SNB-19 CNS): 66.8%
growth (U251 CNS): 32.2%
growth (PC-3 prostate): 62.3%
growth (SK-MEL-5 melanoma): 81.4%
growth (UACC-62 melanoma): 85%
growth (LOX IMVI melanoma): -99.1% (active)
growth (SK-MEL-28 melanoma): 70.6%

COc1ccc2cc(C(C)C(=O)Nc3ccc(-c4n[nH]c(=S)n4C4CCCCC4)cc3)ccc2c1 (stereo not given)
growth (HCT-15 colon): 54.3%
growth (HT29 colon): 85.1%
growth (SNB-75 CNS): 67%
growth (SNB-19 CNS): 80%
growth (U251 CNS): 56.8%
growth (PC-3 prostate): 39.2%
growth (SK-MEL-5 melanoma): 67.5%
growth (UACC-62 melanoma): 58.3%
growth (LOX IMVI melanoma): 70.7%
growth (SK-MEL-28 melanoma): 75.6%

Brc1c[n+](Cc2ccc3ccccc3c2)cn1Cc1ccc2ccccc2c1
growth (HCT-15 colon): 93.6%
growth (HT29 colon): 7.66% (active)
growth (SNB-75 CNS): -30.8% (active)
growth (SNB-19 CNS): 17.3%
growth (U251 CNS): 21.5%
growth (PC-3 prostate): 8.5% (active)
growth (SK-MEL-5 melanoma): -85.2% (active)
growth (UACC-62 melanoma): -59.8% (active)
growth (LOX IMVI melanoma): -89% (active)
growth (SK-MEL-28 melanoma): -3.7% (active)

NS(=O)(=O)c1ccc(-n2nc(C(=O)N/N=C\c3ccc(F)cc3)cc2-c2ccc(Br)cc2)cc1
growth (HCT-15 colon): 54.3%
growth (HT29 colon): 66.4%
growth (SNB-75 CNS): 37.4%
growth (SNB-19 CNS): 83%
growth (U251 CNS): 89%
growth (PC-3 prostate): 72.2%
growth (SK-MEL-5 melanoma): 87.2%
growth (UACC-62 melanoma): 64.4%
growth (LOX IMVI melanoma): 74.9%
growth (SK-MEL-28 melanoma): 77.8%

Nc1nc(-c2cccc3ccccc23)cc2ccccc12
growth (HCT-15 colon): 3.98% (active)
growth (HT29 colon): 1.11% (active)
growth (SNB-75 CNS): 7.16% (active)
growth (SNB-19 CNS): 12%
growth (U251 CNS): 16.3%
growth (PC-3 prostate): 20.5%
growth (SK-MEL-5 melanoma): 11%
growth (UACC-62 melanoma): 23.5%
growth (LOX IMVI melanoma): 20.9%
growth (SK-MEL-28 melanoma): 48.2%

CC1=C([Se]CC(OC(=O)[C@@H](CSSC(C)(C)C)NC(=O)OC(C)(C)C)C(=O)NC(C)(C)C)C(=O)c2ccccc2C1=O (stereo not given in full)
growth (HCT-15 colon): -28.6% (active)
growth (HT29 colon): -6.98% (active)
growth (SNB-75 CNS): -95.8% (active)
growth (SNB-19 CNS): -90.8% (active)
growth (U251 CNS): -86.5% (active)
growth (PC-3 prostate): -71.6% (active)
growth (SK-MEL-5 melanoma): -97.6% (active)
growth (UACC-62 melanoma): -88.1% (active)
growth (LOX IMVI melanoma): -61.9% (active)
growth (SK-MEL-28 melanoma): -96.3% (active)

Cc1ccc2nc(NC(=O)CSc3nc(Cl)c(C#N)c(-c4ccccc4)n3)sc2c1
growth (HCT-15 colon): 99.8%
growth (HT29 colon): 102%
growth (SNB-75 CNS): 95.9%
growth (SNB-19 CNS): 96%
growth (U251 CNS): 99.1%
growth (PC-3 prostate): 89.5%
growth (SK-MEL-5 melanoma): 102%
growth (UACC-62 melanoma): 88.3%
growth (LOX IMVI melanoma): 94.3%
growth (SK-MEL-28 melanoma): 103%

CC1(C)C2CC1C1(/C=N/NC(N)=S)C(C2)C(C#N)(C#N)C1(C#N)C#N (stereo not given)
growth (HCT-15 colon): 27.5%
growth (HT29 colon): 60.6%
growth (SNB-75 CNS): 101%
growth (SNB-19 CNS): 94.8%
growth (U251 CNS): 82.1%
growth (PC-3 prostate): 70.7%
growth (SK-MEL-5 melanoma): 85.6%
growth (UACC-62 melanoma): 78.8%
growth (LOX IMVI melanoma): 50.1%
growth (SK-MEL-28 melanoma): 88.7%

COc1ccc(N)c(N)c1
growth (HCT-15 colon): 101%
growth (HT29 colon): 104%
growth (SNB-75 CNS): 85.7%
growth (SNB-19 CNS): 96.7%
growth (U251 CNS): 107%
growth (PC-3 prostate): 99.4%
growth (SK-MEL-5 melanoma): 105%
growth (UACC-62 melanoma): 93.6%
growth (LOX IMVI melanoma): 99.3%
growth (SK-MEL-28 melanoma): 111%

COc1ccc(CNC(=O)[C@H](O)[C@@H](N)Cc2ccccc2)cc1
growth (HCT-15 colon): 107%
growth (HT29 colon): 103%
growth (SNB-75 CNS): 86%
growth (SNB-19 CNS): 102%
growth (U251 CNS): 101%
growth (PC-3 prostate): 108%
growth (SK-MEL-5 melanoma): 105%
growth (UACC-62 melanoma): 96.6%
growth (LOX IMVI melanoma): 97.6%
growth (SK-MEL-28 melanoma): 107%

CNc1nc2c(s1)C(c1cc(F)ccc1F)CC(=O)N2 (stereo not given)
growth (HCT-15 colon): 42%
growth (HT29 colon): 82.4%
growth (SNB-75 CNS): 32.4%
growth (SNB-19 CNS): 72.2%
growth (U251 CNS): 67.6%
growth (PC-3 prostate): 81.1%
growth (SK-MEL-5 melanoma): 64.5%
growth (UACC-62 melanoma): 50.1%
growth (LOX IMVI melanoma): 73.4%
growth (SK-MEL-28 melanoma): 69.6%
